This passage reports growth results from PubChem BioAssay (NCI).

Assay in all cases: NCI-60 one-dose screen, 48 h (100 = growth as untreated, 0 = no growth, -100 = all killed)
Conditions in all cases: 10 µM unless noted

Experiment [1] deals with SR leukemia.
Experiment [2] has as its system RPMI-8226 leukemia.
The test system of experiment [3] is OVCAR-8 ovarian.
In experiment [4] the test system is OVCAR-5 ovarian.
The test system of experiment [5] is OVCAR-4 ovarian.
The test system of experiment [6] is SK-OV-3 ovarian.
Experiment [7] relates to IGROV1 ovarian.
Experiment [8] concerns OVCAR-3 ovarian.
The test system of experiment [9] is HS 578T breast.
Experiment [10] deals with NCI/ADR-RES ovarian.
Experiment [11] concerns T-47D breast.
Experiment [12] relates to BT-549 breast.
Experiment [13] relates to MDA-MB-435 melanoma.
Experiment [14] deals with SW-620 colon.
For experiment [15], the system named is MCF7 breast.
For experiment [16], the system named is HCT-116 colon.
Experiment [17] has as its system HCC-2998 colon.
Experiment [18] has as its system KM12 colon.

The panel holds about 83,000 compounds, 20% with a hit somewhere; the sample as a whole holds those more often.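 Step 1: grow cells in 96-well plates. Step 2: add test compound at a single concentration. Step 3: incubate 48 h. Step 4: record percent growth.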 Values without a mark were called inactive. Activity calls are given as the source filed them. The calls were made as follows: active = growth percent below 10; inactive = the rest.

Consider `Cc1c2ccncc2c(C)c2c1c1ccccc1n2CCCCCC(=O)O`, for which the growth in experiment [1] is 65.1%; in experiment [2] it was 86.3%; in experiment [3], 79.5%; in experiment [4] it was 109%; in [5], 94.3%; in [6], 95.6%. The growth is 76.9% in experiment [7]; 93.1% in [8]; 88.5% in experiment [9]; 80.1% in [10]; 86.5% in experiment [11]; 89.4% in experiment [12]. Also, the growth in [13] is 99.2%; in experiment [14], 82.4%; in experiment [15] it was 77.6%; in experiment [16], 75.8%; in experiment [17] it was 104%; in experiment [18], 82.3%.

As to `CC(=O)Cc1nsc(NC(=O)c2cc(-c3cc(Cl)ccc3Cl)oc2C)n1`, the growth was 98.5% in experiment [1]; 100% in experiment [2]; 102% in experiment [3]; 111% in [4]; 113% in [5]; 104% in experiment [6]. For the same compound, the growth in experiment [7] is 109%; in experiment [8], 110%; in [9] it was 106%; in experiment [10], 108%; in [11] it was 87.6%; in experiment [12] it was 102%. Also, the growth in [13] was 101%; in [14] it was 107%; in [15], 97.7%; in experiment [16], 95.8%; in [17] it was 103%; in experiment [18], 107%.

Consider `COC(=O)c1c(C)nc(C)c2c1C(=O)C(Br)=C(NCCN1CCOCC1)C2=O`, for which the growth was 107% in experiment [1]; 93.7% in experiment [2]; 81.9% in experiment [3]; 118% in experiment [4]; 73.8% in [5]; 138% in experiment [6]. Moreover, the growth in experiment [7] is 96.2%; in experiment [8] it was 13.2%; in experiment [9] it was 110%; in [10], 103%; in experiment [11], 114%; in experiment [12] it was 101%. Further, the growth in experiment [13] was 56.1%; in experiment [14], 92.1%; in experiment [15], 82.3%; in experiment [16], 67.4%; in experiment [17] it was 101%; in experiment [18] it was 96.9%.

Take `N#CC1=C(N)Oc2c(ccc3ccccc23)C1c1cc2ccccc2n2nnnc12` (centres undefined): the growth is 3.88% (active) in [1]; -8.74% (active) in [2]; 26.6% in experiment [3]; 39.4% in experiment [4]; 65% in experiment [5]; 12.5% in [6]. The growth was 33.3% in experiment [7]; -20.7% (active) in experiment [8]; 17.7% in experiment [9]; 0.93% (active) in experiment [10]; 25% in experiment [11]; 16.2% in experiment [12]. Besides, the growth is -27.7% (active) in experiment [13]; 9.58% (active) in experiment [14]; 9.81% (active) in experiment [15]; -5.37% (active) in experiment [16]; 46.9% in experiment [17]; 18.1% in experiment [18].

Turning to `COc1cccc(/C=C2\CCc3ccccc3C2=O)c1`, the growth in experiment [1] was 21%; in experiment [2], 6.5% (active); in [3] it was 92.5%; in experiment [4] it was 85.9%; in experiment [5], 88.5%; in [6], 86.5%. The growth in experiment [7] is 80.7%; in experiment [8], 89.5%; in experiment [9], 87.4%; in experiment [10] it was 71.4%; in experiment [11], 75.3%; in experiment [12], 86.4%. Also, the growth in experiment [13] was 58.2%; in experiment [14], 52.1%; in experiment [15], 27.5%; in experiment [16], 53.4%; in [17], 94.7%; in experiment [18] it was 64%.

Turning to `Cc1ccc2c(n1)C[C@H](C(C)(C)O)CC[C@H]2C`, the growth in experiment [1] was 107%; in experiment [2] it was 110%; in [3], 101%; in [4], 94.7%; in experiment [5], 99.6%; in experiment [6], 99.1%. The growth in experiment [7] was 104%; in experiment [8], 113%; in experiment [9], 111%; in experiment [10] it was 104%; in experiment [11], 96.5%; in experiment [12] it was 112%. The growth was 102% in [13]; 104% in experiment [14]; 94.6% in [15]; 97.4% in experiment [16]; 102% in experiment [17]; 109% in experiment [18].

As for `CCOC(=O)c1ccc2c(c1)[n+](=O)c(C(C)=O)c(C(F)(F)F)n2[O-]`, the growth is -59.2% (active) in [1]; 8.56% (active) in [2]; -42.6% (active) in experiment [3]; -1.19% (active) in experiment [4]; -5.96% (active) in experiment [5]; 24.8% in [6]. Further, the growth in experiment [7] is -81.1% (active); in experiment [8] it was -84.7% (active); in experiment [9], -23.9% (active); in experiment [10], 6.85% (active); in experiment [11] it was -26.1% (active); in experiment [12], -44.9% (active). The growth in [13] was 2.85% (active); in experiment [14] it was -0.801% (active); in experiment [15], -6.41% (active); in experiment [16], -38.9% (active); in [17], -17.1% (active); in experiment [18], -85.5% (active).

Regarding `COc1cc2cc(Oc3ccc(NC(=O)Nc4ccc(F)c(C(F)(F)F)c4)cc3)c(C)nc2cc1OCCN1CCCCC1`, the growth in [1] is -46.1% (active); in experiment [2], -25.8% (active); in [3], -55.5% (active); in [4], 127%; in experiment [5], 0.714% (active); in experiment [6], 115%. Further, the growth was 34.7% in experiment [7]; -92.5% (active) in [8]; 102% in experiment [9]; 74.7% in experiment [10]; 78.5% in [11]; 85.3% in experiment [12]. For the same compound, the growth in experiment [13] was -92.5% (active); in experiment [14] it was -76.2% (active); in [15] it was -75% (active); in [16] it was -89.8% (active); in [17] it was 96.9%; in [18] it was -79.9% (active).
